Results on 19 molecules are retold here after PubChem BioAssay (Tox21).

Assay [1] in a line: qHTS assay to identify small molecule antagonists of the estrogen related receptor (ERR) signaling pathway from Tox21 library - cell viability counter screen (AID 1224834). Further: nearly all actives have a fitted effect of over 30% in size. Further: potency means the concentration at half of the fitted maximal effect. The gist of the method:
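ERR cells, 2,000/well; 6 h settle at 37 C/5% CO2; pin-tool compound transfer in DMSO; 17.5 h at 37 C; CellTiter-Fluor, 30 min; fluorescence intensity.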
(Quantitative high-throughput screening tests each substance at several concentrations.)

Assay [2] concerns the target Luciferin 4-monooxygenase (Photinus pyralis) (UniProt P08659). The experiment in a line: qHTS assay to identify small molecule inhibitors of firefly luciferase (AID 1224835). Further: nearly all actives have a fitted effect of over 25% in size. Further: potency means the concentration at half of the fitted maximal effect. On activity change, negative = inhibition: series mostly up to about 120 µM. The gist of the method:
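Inhibition of purified Photinus luciferase is measured by luminescence. Substrate levels (D-luciferin, ATP) sit at their KM values. Each compound is tested in a concentration series.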

Assay [3] in a line: qHTS assay to identify small molecule agonists of the constitutive androstane receptor (CAR) signaling pathway - cell viability counter screen (AID 1224836). Further: nearly all actives have a fitted effect of over 45% in size. Further: potency means the concentration at half of the fitted maximal effect. On viability change, negative = cytotoxic: series mostly up to about 92 µM. The gist of the method:
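Using CellTiter-Fluor, viability of HepG2 cells harbouring hCAR and CYP2B6-2.2kb was measured following 23 h incubation with a 15-concentration compound series plus PK11195 (0.75 uM final).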

Assay [4] in a line: qHTS assay to identify small molecule antagonists of the constitutive androstane receptor (CAR) signaling pathway - cell viability counter screen (AID 1224837). Further: series mostly up to about 92 µM; nearly all actives have a fitted effect of over 45% in size. The gist of the method:
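Viability was measured with CellTiter-Fluor in a HepG2 line carrying stably transfected hCAR and a CYP2B6-2.2kb construct. Cells were exposed for 23 hr at 37 C to 15 compound concentrations with 50 nM CITCO as agonist.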

Assay [5] in a line: qHTS assay to identify small molecule antagonists of the estrogen related receptor signaling pathway with the pleiotropic PPARgamma coactivator (PGC) from Tox21 10K library (AID 1224841; call rule not given here; further: series mostly up to about 92 µM; actives are mostly falling curves and most rising ones were filed inactive; nearly all actives have a fitted effect of over 50% in size). An outline of the steps:
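Steps: plate 2,000 PGC/ERR cells per well; incubate 6 h at 37 C with 5% CO2; transfer compounds from DMSO stocks by pin tool; incubate 18 h at 37 C; add One-Glo; measure luminescence 30 min later.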

Assay [6] can be described thus: qHTS assay to identify small molecule agonists of the estrogen related receptor signaling pathway with the pleiotropic PPARgamma coactivator (PGC) from Tox21 10K library (AID 1224842). Further: nearly all actives have a fitted effect of over 15% in size. Further: potency means the concentration at half of the fitted maximal effect. An outline of the steps:
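Luminescence from One-Glo (30 min, room temperature) measured after PGC/ERR cells had 18 h at 37 C with pinned compound (23 nL in DMSO). Cells had been seeded at 2,000 per well and pre-incubated 6 h.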

Assay [7] has as its target Thyrotropin receptor (Homo sapiens) (UniProt P16473). Kind of assay: qHTS assay to identify small molecule agonists of the thyroid stimulating hormone receptor (TSHR) signaling pathway (AID 1224843; calls by dose curve; further: nearly all actives have a fitted effect of over 45% in size). An outline of the steps: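 Agonist activity read as cAMP rise via d2/cryptate HTRF competition, 1 h room-temperature detection, in HEK293 cells expressing TSHR. Fifteen-point titrations, each run in triplicate, with a 30 min room-temperature incubation beforehand.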

A short description of assay [8]: qHTS assay to identify small molecule antagonists of the estrogen related receptor signaling pathway with the pleiotropic PPARgamma coactivator (PGC) from Tox21 10K library - cell viability counter screen (AID 1224840; active means well fitted cell-killing curve with a large enough effect in the repeat runs, not every such curve was filed as active; further: nearly all actives have a fitted effect of over 40% in size; further: potency means the concentration at half of the fitted maximal effect). An outline of the steps:
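Multiplexed viability counter screen in the PGC/ERR cell line: cells treated with DMSO-dissolved compounds for 17.5 hours at 37 C, then viability measured as CellTiter-Fluor fluorescence.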

Assay [9] has as its target Nuclear receptor subfamily 1 group I member 3 (Homo sapiens) (UniProt Q14994). Kind of assay: qHTS assay to identify small molecule antagonists of the constitutive androstane receptor (CAR) signaling pathway (AID 1224838).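 Further: HepG2 cells stably expressing hCAR with CYP2B6 luciferase reporter stimulated by CITCO; nearly all actives have a fitted effect of over 40% in size.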 An outline of the steps: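 Antagonist mode used CITCO at a final 50 nM to activate CAR in human hepatoma HepG2 cells carrying stable hCAR and a 2.2 kb CYP2B6 promoter-luciferase construct. Compounds were tested at 15 concentrations over 24 h, with luminescence as the end point.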

Assay [10] shares this target. Kind of assay: qHTS assay to identify small molecule agonists of the constitutive androstane receptor (CAR) signaling pathway (AID 1224839). Further: nearly all actives have a fitted effect of over 15% in size. Further: potency means the concentration at half of the fitted maximal effect. On activation: series mostly up to about 92 µM. An outline of the steps: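 Double-stable HepG2 cells (hCAR, CYP2B6-2.2kb) seeded 4 h before compound addition. Exposure 24 h with 0.75 uM PK11195 final. Luciferase detected by ONE-Glo.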

Inconclusive results are not listed. The source holds several records for some structures; these can differ, active in one and inactive in another. Activity calls are given as the source filed them. Unless noted, the call rests on the fitted dose curve; in most records, active means well fitted curve in the direction sought with a large enough effect in the repeat runs; inconclusive means weak or mixed curves; inactive means no such curve, though single readings can be large; an effect the other way counts as inactive or inconclusive.
On the % scale 0 is the no-effect control and ±100 the full control effect.

Luciferin 4-monooxygenase (Photinus pyralis), sequence (P08659 whole entry, looked up): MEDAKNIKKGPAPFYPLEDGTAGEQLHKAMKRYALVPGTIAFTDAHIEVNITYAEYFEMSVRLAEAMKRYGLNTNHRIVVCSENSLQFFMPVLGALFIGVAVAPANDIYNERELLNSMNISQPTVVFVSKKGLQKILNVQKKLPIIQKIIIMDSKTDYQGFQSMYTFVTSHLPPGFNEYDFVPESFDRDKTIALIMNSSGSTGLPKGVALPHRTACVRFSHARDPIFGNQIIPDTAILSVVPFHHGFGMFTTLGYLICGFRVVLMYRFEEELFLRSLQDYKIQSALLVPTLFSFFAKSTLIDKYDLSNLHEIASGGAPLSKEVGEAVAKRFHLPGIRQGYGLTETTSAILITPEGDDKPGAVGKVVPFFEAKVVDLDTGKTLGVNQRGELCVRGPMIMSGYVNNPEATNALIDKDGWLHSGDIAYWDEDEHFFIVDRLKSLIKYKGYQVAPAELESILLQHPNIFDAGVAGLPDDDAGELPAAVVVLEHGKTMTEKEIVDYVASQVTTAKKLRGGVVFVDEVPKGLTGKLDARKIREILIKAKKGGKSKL
Thyrotropin receptor (Homo sapiens), sequence (P16473 whole entry, looked up): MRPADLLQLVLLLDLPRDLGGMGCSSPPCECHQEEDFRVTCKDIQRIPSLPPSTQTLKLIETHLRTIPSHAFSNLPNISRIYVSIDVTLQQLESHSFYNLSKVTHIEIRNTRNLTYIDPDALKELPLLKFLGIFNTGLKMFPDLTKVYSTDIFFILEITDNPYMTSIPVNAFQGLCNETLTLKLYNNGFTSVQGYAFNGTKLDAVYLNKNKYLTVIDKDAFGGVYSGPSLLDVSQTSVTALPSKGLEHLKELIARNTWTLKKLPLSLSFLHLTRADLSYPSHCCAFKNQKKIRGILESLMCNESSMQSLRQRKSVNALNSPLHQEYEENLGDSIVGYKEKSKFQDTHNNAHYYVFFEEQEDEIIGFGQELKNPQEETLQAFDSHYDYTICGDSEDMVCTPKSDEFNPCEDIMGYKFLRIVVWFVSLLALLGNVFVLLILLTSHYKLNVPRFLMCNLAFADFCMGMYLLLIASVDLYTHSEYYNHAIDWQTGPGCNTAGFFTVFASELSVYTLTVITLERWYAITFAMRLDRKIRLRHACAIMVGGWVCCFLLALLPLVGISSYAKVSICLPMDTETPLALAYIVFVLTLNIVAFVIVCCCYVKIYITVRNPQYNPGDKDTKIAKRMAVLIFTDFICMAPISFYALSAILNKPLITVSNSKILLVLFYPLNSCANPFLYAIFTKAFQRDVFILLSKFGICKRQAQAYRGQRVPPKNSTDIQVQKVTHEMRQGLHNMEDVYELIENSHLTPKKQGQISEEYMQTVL
Nuclear receptor subfamily 1 group I member 3 (Homo sapiens), sequence (Q14994 whole entry, looked up): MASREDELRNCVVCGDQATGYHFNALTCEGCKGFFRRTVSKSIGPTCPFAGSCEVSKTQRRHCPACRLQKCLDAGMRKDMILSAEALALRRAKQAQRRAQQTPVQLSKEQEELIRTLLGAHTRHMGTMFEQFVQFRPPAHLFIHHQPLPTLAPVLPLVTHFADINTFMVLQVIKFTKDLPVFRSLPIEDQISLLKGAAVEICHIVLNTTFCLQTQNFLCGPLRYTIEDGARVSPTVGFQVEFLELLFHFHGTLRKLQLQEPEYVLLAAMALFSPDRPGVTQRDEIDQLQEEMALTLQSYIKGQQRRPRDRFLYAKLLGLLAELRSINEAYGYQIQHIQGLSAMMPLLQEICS

For `Cc1ccc(C)cc1`, the Potency entry in assay [1], in assay [2], in assay [3], in assay [4], in assay [5] and in assay [6] was “inactive” each time.
With `Cc1cccc(C(=O)O)c1O`, the Potency entry in assay [1], in [2], in assay [3], in assay [4], in [5] and in assay [6] was “inactive” each time. Moreover, in assay [7], the Potency result was “inactive”.
As to `CC(C)(C)CC(C)(C)c1ccc(Nc2ccc(C(C)(C)CC(C)(C)C)cc2)cc1`, the viability change, negative = cytotoxic in [1] is 0.525% [at 8.39 µM] (inactive); in assay [3], -0.428% [at 8.39 µM] (inactive); in assay [8], -0.792% [at 8.39 µM] (inactive). In addition, in assay [2], the activity change, negative = inhibition is -2.16% [at 10.5 µM] (inactive). Moreover, the activity change, negative = cytotoxicity in [4] is 7.27% [at 8.39 µM] (inactive). The activation in assay [7] was 21.9% [at 8.39 µM] (inactive).
As for `CCC(CC)C(C)CCOC(C)=O` (configuration not stated), the Potency entry in assay [1], in assay [2], in assay [3], in assay [9], in assay [10] and in assay [8] was “inactive” in each case. Further, the Potency result in [7] is “inactive”.
Turning to `CC(CCc1ccccc1)NCC(O)c1ccc(O)c(C(N)=O)c1` (configuration not stated), the Potency is 27.3 µM (active) in [1] and 30.6 µM (active) in assay [3]. The Potency entry in assay [2], in [9], in assay [10] and in assay [8] was “inactive” throughout.
`O=C(/C=C/c1ccccc1)OC/C=C/c1ccccc1`: the Potency entry in assay [1], in assay [3], in assay [4] and in [6] was “inactive” throughout. In assay [2], the Potency is 71 µM (active).
In the case of `O=[N+]([O-])c1cccc(C(F)(F)F)c1`, the Potency result in assay [1], in assay [2], in assay [3], in assay [4], in assay [8] and in assay [7] was “inactive” in each case.
For the molecule `Cc1nc2n(c(=O)c1CCN1CCC(c3noc4cc(F)ccc34)CC1)CCCC2`, the Potency result in assay [1], in assay [2], in assay [3], in [4], in assay [8] and in assay [7] was “inactive” in each case.
As to `CCCCC/C=C\C/C=C\CCCCCCCC(=O)O`, the Potency entry in [1], in assay [3], in assay [4] and in assay [7] was “inactive” each time. In addition, the Potency in assay [2] was 78.3 µM (active) and inactive.
Regarding `O=C(Oc1ccccc1)Oc1ccccc1`, the Potency result in assay [1], in assay [3], in assay [4], in assay [6] and in assay [7] was “inactive” throughout. For the same molecule, the Potency in assay [2] is 31.6 µM (active).
In the case of `O=S(=O)(O)c1ccc(Nc2nc(Nc3ccc(/C=C/c4ccc(Nc5nc(Nc6ccc(S(=O)(=O)O)cc6)nc(N(CCO)CCO)n5)cc4S(=O)(=O)O)c(S(=O)(=O)O)c3)nc(N(CCO)CCO)n2)cc1`, the Potency entry in assay [1], in assay [2], in [3], in assay [4], in assay [6] and in assay [7] was “inactive” in each case.
Consider `CCO[Si](OCC)(OCC)OCC`, for which the Potency entry in assay [1], in assay [2], in assay [3], in assay [9], in assay [10] and in assay [8] was “inactive” each time. Besides, the Potency entry in [7] is “inactive”.
Turning to `O=c1oc2cc(O)ccc2c2oc3cc(O)ccc3c12`, the Potency entry in assay [1], in [3], in [9], in [8] and in assay [5] was “inactive” in each case. In addition, the Potency was 19.2 µM (active) in [2] and 58.6 µM (active) in [6].
`C=C(CC)C(=O)c1ccc(OCC(=O)O)c(Cl)c1Cl`: the Potency result in assay [1], in [3], in assay [9], in [8], in assay [6] and in assay [7] was “inactive” each time. The Potency in [2] is 79.1 µM (active) and inactive; in [10] it was 3.35 µM (active).
With `O=c1[nH]c(=O)n([C@H]2C[C@H](O)[C@@H](CO)O2)cc1F`, the Potency entry in [1], in assay [2], in assay [3], in assay [8] and in [7] was “inactive” in each case.
Take `OCCN1CCN(CCCN2c3ccccc3Sc3ccc(C(F)(F)F)cc32)CC1`: the Potency in [1] and in [8] was 29.8 µM (active) each time. Moreover, the Potency result in assay [2] and in [7] was “inactive” throughout.
As for `O=C(O)Cc1ccccc1Nc1c(Cl)cccc1Cl`, the Potency result in assay [1], in assay [2], in assay [3], in [9], in assay [8] and in [7] was “inactive” each time.
For the molecule `O=c1[nH]c2ccccc2n1CCCN1CCN(C(c2ccccc2)c2ccccc2)CC1`, the Potency in assay [1] and in assay [8] was 23.7 µM (active) throughout. Further, the Potency entry in assay [2], in [10] and in assay [7] was “inactive” each time.
As for `CC(=O)c1ccc(C(C)=O)cc1`, the Potency result in [1], in assay [3], in assay [4], in [9], in assay [10] and in assay [8] was “inactive” throughout. Further, the Potency result in assay [5], in [6] and in assay [7] was “inactive” in each case.
